According to PubChem BioAssay:
Active and inactive are the calls of the source.

Legend:
Albumin (Bos taurus) = Albumin (Bos taurus) (UniProt P02769); assay: compounds binding labelled BSA control protein – biochemical, small-molecule microarray, Alexa647 label, 635/667 nm fluorescence, artefact control for SMM control protein annotation, profiling panel (AID 1118); conditions: BSA-A647 binding, fluorescence 635 nm, higher = more signal;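 also: score merges 667 nm emission intensity and signal-to-noise per printed compound spot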
[1] = probe aXIP binding to arrayed compounds – biochemical, NeuroSMM set, 635/667 nm fluorescence, primary screen (AID 1119); conditions: small-molecule microarray, higher = more signal, called active from +8 up or from −8 down;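 also: probe is the protein aXip251-270 applied at 1 µg/mL to compound-printed slides; binding of probe to printed compounds measured as 667 nm fluorescence plus signal to noise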
[2] = probe aNOTCH3 binding on compound microarray – biochemical, small-molecule microarray, 635/667 nm fluorescence, primary screen (AID 1120); conditions: higher = more signal;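 also: probe is a biotin-tagged antibody raised against NOTCH3 rather than NOTCH3 protein; score merges spot fluorescence near 667 nm with spot signal to noise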
[3] = probe aNOTCH2 binding on compound microarray – biochemical, small-molecule microarray, 635/667 nm fluorescence, primary screen (AID 1121); conditions: higher = more signal;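 also: score merges feature fluorescence read at 667 nm with its signal to noise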
[4] = target: Carbonic anhydrase 2 (Homo sapiens) (UniProt P00918); assay: compounds binding carbonic anhydrase 2 – biochemical, small-molecule microarray, Alexa647-labelled CAII, profiling panel (AID 1122); conditions: CAII-A647 binding fluorescence, higher = more signal
[5] = COS7 lysate on small-molecule microarray, probe aHis, 635 nm (AID 1123); conditions: COS7 cell lysate, fluorescence, higher = more signal;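 also: z-score combines 667nm fluorescence intensity with signal-to-noise per printed compound spot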
[6] = probe aLAP1 signal on lysate-treated microarray – cell lysate, small-molecule microarray, COS7 lysate, primary screen (AID 1124); conditions: probe aLAP1, fluorescence, higher = more signal;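 also: lysate comes from COS7 cells expressing LAP1 and is applied at 0.3 µg/mL; score merges spot fluorescence near 667 nm with signal-to-noise over triplicate slides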
Sam68 (KHDRBS1) = assay: compounds binding KHDRBS1 protein – biochemical, small-molecule microarray, 635 nm fluorescence, primary screen (AID 1125); conditions: higher = more signal;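 also: score merges 667 nm channel intensity with signal to noise over triplicate slides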
[7] = tested on: Chordin-like protein 2 (CHRDL2); assay: compounds binding chordin-like 2 – biochemical, small-molecule microarray, 635 nm fluorescence, primary screen (AID 1126); conditions: fluorescence 635 nm, higher = more signal;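 also: printed compound slides probed with Chrdl2 protein at 4 µg/mL for 1 h at 4 C; score merges 667 nm emission intensity with signal to noise over three replicate slides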
[8] = target: Concanavalin-A (Canavalia ensiformis) (UniProt P02866); assay: compounds binding concanavalin A lectin – biochemical, small-molecule microarray, Alexa647 label, 635 nm, artefact control for SMM control protein annotation, primary screen (AID 1127); conditions: ConA-A647 binding fluorescence, higher = more signal;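 also: z combines 667 nm emission intensity with signal-to-noise across three replicate slides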
[9] = compounds binding Alexa647 anti-His antibody – biochemical, small-molecule microarray, 635 nm fluorescence, artefact control for SMM control protein annotation, primary screen (AID 1128); conditions: higher = more signal;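 also: score merges feature fluorescence with signal-to-noise for each printed compound spot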
[10] = tested on: Human papillomavirus type 1a E7 protein (residues 1-88); assay: HPV1a E7 small-molecule binders, primary screen, biochemical, small-molecule microarray, residues 1-88, 635 nm (AID 1129); conditions: small-molecule microarray binding, fluorescence 635 nm; higher = more signal
[11] = target: Focal adhesion kinase 1 (Homo sapiens) (UniProt Q05397); assay: PTK2 protein binding on printed compound slides – biochemical, small-molecule microarray, 635/667 nm fluorescence, BSA, DTT, primary screen (AID 1130); conditions: 635 nm fluorescence, higher = more signal;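 also: composite of spot emission at 667 nm and signal to noise over triplicate slides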
[12] = tested on: Fibrinogen (Alexa647-labelled); assay: Alexa647-fibrinogen binding to printed small molecules – biochemical, small-molecule microarray, 635/667 nm fluorescence, artefact control for SMM control-protein annotation, profiling panel (AID 1131); conditions: fibrinogen-A647 binding fluorescence, higher = more signal;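 also: z-score merges 667 nm fluorescence with per-spot signal-to-noise over triplicate slides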
[13] = target: Follistatin (Homo sapiens) (UniProt P19883); assay: FST protein binding to printed compounds – biochemical, small-molecule microarray, 635/667 nm fluorescence, primary screen (AID 1132); conditions: 635 nm fluorescence, higher = more signal
[14] = target: Fibroblast growth factor 2 (Homo sapiens) (UniProt P09038); assay: basic fibroblast growth factor binding to printed compounds – biochemical, small-molecule microarray, 635/667 nm fluorescence, primary screen (AID 1133); conditions: FGF2, fluorescence 635/667, higher = more signal
[15] = JC-1 mitochondrial potential readout, lung cancer cells – cell-based, A549, JC-1 fluorescence, basal, 24 h, 100 nL, profiling panel (AID 1138); conditions: higher = more signal;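 also: A549 lung adenocarcinoma cells under basal conditions with no added stimulus; test concentration not given here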
Lefty1 = Lefty1 protein binding to printed compounds – biochemical, small-molecule microarray, 635/667 nm fluorescence, primary screen (AID 1139); conditions: fluorescence 635/667, higher = more signal
[16] = tested on: wheat germ agglutinin (Triticum aestivum), Alexa647-labelled; assay: Alexa647-WGA lectin binding to printed small molecules – biochemical, small-molecule microarray, 635/667 nm fluorescence, artefact control for SMM control-protein annotation, profiling panel (AID 1140); conditions: WGA-A647 binding, 635 nm fluorescence, higher = more signal;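 also: score merges 667 nm feature emission with signal to noise over triplicate slides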
[17] = target: Luciferin 4-monooxygenase (Photinus pyralis) (UniProt P08659); assay: inhibition of purified Photinus pyralis luciferase – biochemical, luminescence, purified enzyme, 2006 set, primary screen (AID 1141); conditions: purified firefly luciferase, SteadyGlo luminescence, 30 min; higher = more signal, called active from +8 up or from −8 down;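 also: cell-free assay with purified firefly luciferase at 100 ng per well in PBS; test concentration not given here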
Chain of Luciferin 4-monooxygenase (Photinus pyralis) (P08659 whole entry, looked up): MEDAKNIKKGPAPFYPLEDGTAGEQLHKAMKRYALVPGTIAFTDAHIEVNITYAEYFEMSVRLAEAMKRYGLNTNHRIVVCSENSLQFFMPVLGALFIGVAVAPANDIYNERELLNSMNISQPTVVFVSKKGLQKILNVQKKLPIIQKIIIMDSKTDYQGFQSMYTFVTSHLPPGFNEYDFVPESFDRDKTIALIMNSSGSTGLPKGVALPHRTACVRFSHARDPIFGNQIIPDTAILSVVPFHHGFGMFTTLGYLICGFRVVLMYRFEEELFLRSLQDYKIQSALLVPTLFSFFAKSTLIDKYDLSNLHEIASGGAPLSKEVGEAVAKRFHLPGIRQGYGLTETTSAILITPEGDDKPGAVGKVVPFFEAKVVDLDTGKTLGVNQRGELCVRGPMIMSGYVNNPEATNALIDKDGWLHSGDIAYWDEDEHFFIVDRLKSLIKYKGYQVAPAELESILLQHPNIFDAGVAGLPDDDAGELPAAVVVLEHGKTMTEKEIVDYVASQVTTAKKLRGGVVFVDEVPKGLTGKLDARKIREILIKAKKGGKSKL

Chain of Concanavalin-A (Canavalia ensiformis) (P02866 whole entry, looked up): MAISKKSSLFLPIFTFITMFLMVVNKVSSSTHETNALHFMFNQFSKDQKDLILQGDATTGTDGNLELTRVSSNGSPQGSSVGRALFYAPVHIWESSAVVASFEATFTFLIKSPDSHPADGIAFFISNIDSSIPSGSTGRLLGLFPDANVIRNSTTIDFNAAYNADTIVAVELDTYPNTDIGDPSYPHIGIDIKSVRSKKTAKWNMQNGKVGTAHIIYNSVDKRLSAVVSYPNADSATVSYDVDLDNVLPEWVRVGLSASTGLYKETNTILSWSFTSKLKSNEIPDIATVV
Chain of Focal adhesion kinase 1 (Homo sapiens) (Q05397 whole entry, looked up): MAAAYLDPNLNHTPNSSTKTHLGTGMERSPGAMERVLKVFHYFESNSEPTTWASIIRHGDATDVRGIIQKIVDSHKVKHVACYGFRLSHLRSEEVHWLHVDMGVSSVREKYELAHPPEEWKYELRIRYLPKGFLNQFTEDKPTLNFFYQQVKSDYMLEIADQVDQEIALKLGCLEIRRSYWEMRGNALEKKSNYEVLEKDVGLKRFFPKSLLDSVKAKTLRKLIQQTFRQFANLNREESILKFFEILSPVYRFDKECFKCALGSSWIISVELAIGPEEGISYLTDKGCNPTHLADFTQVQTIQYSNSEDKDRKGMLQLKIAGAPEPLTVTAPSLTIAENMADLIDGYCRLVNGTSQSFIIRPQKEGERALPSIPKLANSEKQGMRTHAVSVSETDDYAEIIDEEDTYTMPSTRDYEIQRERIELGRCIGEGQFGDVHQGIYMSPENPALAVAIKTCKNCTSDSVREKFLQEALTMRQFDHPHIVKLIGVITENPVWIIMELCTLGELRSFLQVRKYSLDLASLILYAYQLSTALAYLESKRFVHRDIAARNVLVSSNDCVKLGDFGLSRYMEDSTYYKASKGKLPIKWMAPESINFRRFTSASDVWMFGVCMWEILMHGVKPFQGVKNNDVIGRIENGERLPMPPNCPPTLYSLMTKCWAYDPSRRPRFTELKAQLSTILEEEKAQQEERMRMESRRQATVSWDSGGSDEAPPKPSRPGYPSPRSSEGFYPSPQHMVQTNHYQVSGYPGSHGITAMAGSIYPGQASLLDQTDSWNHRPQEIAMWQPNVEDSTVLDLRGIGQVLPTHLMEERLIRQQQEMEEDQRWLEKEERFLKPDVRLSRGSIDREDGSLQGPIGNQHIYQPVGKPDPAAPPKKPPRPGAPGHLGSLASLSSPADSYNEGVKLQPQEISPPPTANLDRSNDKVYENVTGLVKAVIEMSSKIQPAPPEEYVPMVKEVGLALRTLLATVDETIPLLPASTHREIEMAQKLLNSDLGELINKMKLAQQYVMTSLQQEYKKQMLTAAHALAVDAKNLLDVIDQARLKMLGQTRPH
Chain of Albumin (Bos taurus) (P02769 whole entry, looked up): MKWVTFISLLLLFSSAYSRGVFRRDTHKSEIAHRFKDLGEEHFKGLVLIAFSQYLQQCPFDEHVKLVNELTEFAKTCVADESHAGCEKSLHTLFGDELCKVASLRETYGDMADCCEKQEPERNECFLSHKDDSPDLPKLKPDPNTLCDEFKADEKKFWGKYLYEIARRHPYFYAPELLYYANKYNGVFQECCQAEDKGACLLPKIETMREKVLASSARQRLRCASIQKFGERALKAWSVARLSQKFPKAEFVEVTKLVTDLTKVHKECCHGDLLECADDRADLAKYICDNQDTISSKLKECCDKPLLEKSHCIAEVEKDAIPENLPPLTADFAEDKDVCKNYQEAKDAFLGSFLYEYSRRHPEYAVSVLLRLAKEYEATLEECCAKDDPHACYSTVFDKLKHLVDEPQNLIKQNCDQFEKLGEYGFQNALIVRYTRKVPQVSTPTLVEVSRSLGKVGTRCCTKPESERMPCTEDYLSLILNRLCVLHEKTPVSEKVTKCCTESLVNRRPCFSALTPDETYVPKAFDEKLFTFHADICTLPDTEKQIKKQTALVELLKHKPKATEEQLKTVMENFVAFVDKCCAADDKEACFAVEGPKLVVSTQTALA
Chain of Follistatin (Homo sapiens) (P19883 whole entry, looked up): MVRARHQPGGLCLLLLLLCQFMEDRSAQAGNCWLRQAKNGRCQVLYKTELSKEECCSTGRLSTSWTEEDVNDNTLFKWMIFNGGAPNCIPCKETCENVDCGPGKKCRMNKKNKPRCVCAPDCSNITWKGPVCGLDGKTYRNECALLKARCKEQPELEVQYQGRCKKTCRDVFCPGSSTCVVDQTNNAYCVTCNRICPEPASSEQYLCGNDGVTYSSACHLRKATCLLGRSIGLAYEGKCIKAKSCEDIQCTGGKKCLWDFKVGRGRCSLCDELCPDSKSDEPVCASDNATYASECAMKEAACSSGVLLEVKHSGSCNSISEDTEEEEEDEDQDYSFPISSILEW
Chain of Fibroblast growth factor 2 (Homo sapiens) (P09038 whole entry, looked up): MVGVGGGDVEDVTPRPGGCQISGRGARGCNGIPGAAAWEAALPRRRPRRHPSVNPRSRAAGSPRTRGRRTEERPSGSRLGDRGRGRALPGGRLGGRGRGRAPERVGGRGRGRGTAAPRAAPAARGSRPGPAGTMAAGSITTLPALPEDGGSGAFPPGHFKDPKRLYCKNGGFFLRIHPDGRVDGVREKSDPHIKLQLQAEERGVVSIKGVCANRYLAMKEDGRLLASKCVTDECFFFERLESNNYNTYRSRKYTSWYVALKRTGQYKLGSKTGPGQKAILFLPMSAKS

Structure (SMILES) | composite z-score (Albumin (Bos taurus)) | composite Z-score [1] | composite z-score [2] | composite z-score [3] | composite z-score [4] | composite z-score [5] | composite z-score [6] | composite z-score (Sam68 (KHDRBS1)) | composite z-score [7] | composite z-score [8] | composite z-score [9] | composite z-score [10] | composite z-score [11] | composite z-score [12] | composite z-score [13] | composite z-score [14] | z-score [15] | composite z-score (Lefty1) | composite z-score [16] | z-score [17]
CCOC(=O)[C@H](Cc1ccccc1)NC(=O)CCC1CC(OC(=O)NCc2ccc3c(c2)OCO3)CC2(CCCC(COC(=O)NCCCN3CCCC3=O)O2)O1 (stereo not given in full) | 0.613 | 0.581 (inactive) | -0.0204 | -0.179 | 0.454 | 1.27 | 0.334 | 1.32 | 0.329 | 1.1 | 0.556 | 0.959 | 0.28 | 0.87 | 0.72 | 0.537 | 0.232 | 0.428 | 0.305 | 1.12 (inactive)
O=C1C=C[C@@H](O)[C@@H]2[C@@H]3C(=O)N(C4CCCCC4)C(=O)[C@@H]3CC[C@@H]12 | 0.13 | -0.388 (inactive) | 0.0738 | -0.126 | 0.143 | 0.214 | 0.196 | 0.595 | 0.542 | 0.273 | 0.575 | 0.55 | 0.431 | 0.831 | 1.21 | 0.826 | 1.09 | 0.629 | 0.0297 | -0.611 (inactive)
CCO[C@H](c1cc(OC)cc([N+](=O)[O-])c1OC)[C@H](C)[C@@H](OC)[C@H](C)C=CCC(=O)OC | 0.825 | 0.179 (inactive) | -0.0947 | -0.0907 | 0.725 | 0.0657 | -0.0242 | 0.724 | -0.0602 | 0.666 | -0.406 | 0.257 | 0.115 | 0.949 | 0.0822 | 0.183 | 0.163 | -0.125 | 0.298 | 0.114 (inactive)
COC(=O)CC=C[C@@H](C)[C@@H](C=NOC[C@@H](O)COCc1ccco1)NS(=O)(=O)c1ccc(C)cc1 | -1.17 | -0.553 (inactive) | -0.169 | -0.0854 | -0.485 | -1.36 | -0.504 | -0.866 | 1.52 | -2.76 | 0.13 | -1.94 | -0.432 | -1.03 | 1.29 | 0.542 | -0.383 | 0.915 | -0.681 | 0.167 (inactive)
CCOC(=O)CCN1C(=O)[C@H]2[C@H]3[C@H](O)[C@H](O)CC(=NOCC=C(C)CCC=C(C)C)[C@@H]3CC[C@H]2C1=O | 0.275 | -0.754 (inactive) | -0.0043 | -0.154 | 0.003 | 0.0888 | 0.0278 | 0.449 | 0.434 | 1.01 | -0.34 | 0.741 | -0.115 | 0.7 | 0.696 | 0.884 | 0.0237 | 0.537 | 0.132 | 0.597 (inactive)
CC(=O)OC[C@H]1O[C@H](CC=NOCC[C@@H]2C=C[C@H](OC(C)=O)[C@@H](COC(C)=O)O2)C=C[C@@H]1OC(C)=O | -0.076 | -0.69 (inactive) | 0.127 | -0.165 | -0.146 | -0.489 | -0.099 | 1.29 | 0.973 | 0.304 | 1.77 | 0.642 | -0.216 | -0.305 | 0.447 | 1.02 | -0.6 | 1.29 | -0.111 | 0.966 (inactive)
CCOC(=O)CCN1C(=O)[C@H]2[C@@H]3C(=CC[C@H]2C1=O)C(=O)[C@H]1O[C@H]1[C@H]3O | 0.375 | -0.342 (inactive) | -0.313 | -0.146 | 0.534 | -0.774 | 0.0946 | -0.728 | -0.23 | -0.666 | -0.705 | -0.307 | -0.336 | -0.476 | -1.02 | -0.858 | 0.736 | -0.762 | 0.243 | -1.04 (inactive)
CCN1C(=O)[C@H]2[C@H]3[C@H](O)[C@H](O)CC(=NO[C@@H](C)c4cc(-c5c(C)cc(C)cc5C)no4)[C@@H]3CC[C@H]2C1=O | 0.581 | -0.0662 (inactive) | 0.051 | -0.0562 | 0.465 | 1.11 | 0.693 | 1.3 | 0.333 | 1.02 | -0.185 | 0.918 | 0.23 | 0.813 | 0.809 | 1.08 | 0.474 | 0.922 | 1.01 | 1.06 (inactive)
COC(=O)[C@@H]1CC[C@H](C)[C@@H](c2ccc(C)cc2)N1C(=O)c1ccc(C=NO[C@@H](C)c2cc(-c3c(C)cc(C)cc3C)no2)cc1 | 0.432 | -0.136 (inactive) | -0.004 | -0.126 | 0.154 | -0.0142 | -0.207 | 1.2 | 0.306 | 0.894 | -0.637 | 0.706 | 0.137 | 0.602 | 0.365 | 0.553 | 1.65 | 0.677 | 0.0859 | 0.195 (inactive)
CCOC(=O)CCN1C(=O)[C@H]2[C@H]3[C@H](O)[C@H](O)CC(=NO[C@@H]4O[C@H](CO)[C@@H](O)[C@H](O)[C@H]4O)[C@H]3CC[C@H]2C1=O | 0.0221 | -0.048 (inactive) | -0.15 | -0.113 | 0.197 | 0.174 | -0.0363 | 0.201 | 0.52 | 0.487 | 0.919 | 0.544 | 0.068 | 0.551 | 0.0489 | 0.599 | -0.658 | 0.49 | -0.104 | 0.493 (inactive)
O=C1[C@H]2[C@H]3[C@H](O)[C@H](O)CC(=NO[C@@H]4O[C@H](CO)[C@@H](O)[C@H](O)[C@H]4O)[C@H]3CC[C@H]2C(=O)N1c1ccc(F)cc1F | -0.168 | -0.463 (inactive) | 0.196 | -0.177 | -0.556 | -0.258 | 0.0482 | 1.07 | -0.819 | -1.06 | -1.26 | -0.162 | 0.633 | 0.192 | -1.22 | 0.502 | -0.352 | -0.152 | -0.052 | 1.42 (inactive)
